# A number with no mark means an inactive call.
# Assays:
# Experiment in all cases: log2 ratio of Biotin-Ahx-Ub-VS probe labelling (fragment/DMSO); higher = less target engagement (more negative = stronger competition), active = hit call of the paper (q ≤ 0.05, log2 ratio ≤ -1)
# Settings in all cases: compound concentration: 200 uM; treatment time: 3 h
# OTUD6B = target: T1, OTUD6B (UniProt Q8N6M0)
# T1 sequence (whole entry): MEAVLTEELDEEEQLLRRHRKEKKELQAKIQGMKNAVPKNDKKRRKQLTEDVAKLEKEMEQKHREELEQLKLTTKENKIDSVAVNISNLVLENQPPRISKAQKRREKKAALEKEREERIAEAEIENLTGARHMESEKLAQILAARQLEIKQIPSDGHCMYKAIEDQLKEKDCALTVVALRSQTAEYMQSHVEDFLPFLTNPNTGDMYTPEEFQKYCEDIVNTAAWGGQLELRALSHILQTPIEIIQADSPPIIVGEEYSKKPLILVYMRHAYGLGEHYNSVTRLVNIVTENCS
# Procedure, shortened: (§1)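 Values give the average log2 ratio of fragment to vehicle, assessed by unpaired t-test on global-median-normalised Spectronaut label-free quantities. Proteins needed ≥2 unique peptides. HEK293T lysate (495 µg per sample) was treated in triplicate with fragment at 200 µM or vehicle for 3 h and then with Biotin-Ahx-Ub-VS at 0.5 µM final for 1 h. Labelled DUBs were NeutrAvidin-enriched, digested and run by diaPASEF LC-MS/MS.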
# OTUD7B = target: T2, OTUD7B (UniProt Q6GQQ9)
# T2 sequence (whole entry): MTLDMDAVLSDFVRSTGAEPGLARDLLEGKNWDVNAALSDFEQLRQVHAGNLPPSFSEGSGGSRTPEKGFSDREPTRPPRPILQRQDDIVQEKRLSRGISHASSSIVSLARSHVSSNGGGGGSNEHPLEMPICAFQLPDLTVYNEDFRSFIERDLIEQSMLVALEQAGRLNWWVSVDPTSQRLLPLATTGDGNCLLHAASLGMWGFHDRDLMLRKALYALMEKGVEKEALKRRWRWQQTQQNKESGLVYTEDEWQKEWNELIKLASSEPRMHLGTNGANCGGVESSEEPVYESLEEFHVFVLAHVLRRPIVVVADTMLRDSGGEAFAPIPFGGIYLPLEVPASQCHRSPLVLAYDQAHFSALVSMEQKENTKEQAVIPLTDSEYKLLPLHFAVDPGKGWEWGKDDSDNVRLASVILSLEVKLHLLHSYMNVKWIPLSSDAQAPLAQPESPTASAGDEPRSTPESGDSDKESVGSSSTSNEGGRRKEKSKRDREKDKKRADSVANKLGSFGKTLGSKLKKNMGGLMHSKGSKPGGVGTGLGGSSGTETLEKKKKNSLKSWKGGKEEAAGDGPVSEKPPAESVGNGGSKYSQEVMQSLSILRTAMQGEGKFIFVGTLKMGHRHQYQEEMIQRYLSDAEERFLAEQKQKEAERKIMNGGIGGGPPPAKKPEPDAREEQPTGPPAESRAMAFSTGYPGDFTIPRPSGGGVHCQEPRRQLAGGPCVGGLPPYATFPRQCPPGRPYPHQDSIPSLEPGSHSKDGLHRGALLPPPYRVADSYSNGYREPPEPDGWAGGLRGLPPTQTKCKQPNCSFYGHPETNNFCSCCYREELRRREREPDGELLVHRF
# Procedure, shortened: as §1
# PRPF8 = PRPF8 (UniProt Q6P2Q9)
# Procedure, shortened: as §1
# PSMD7 = target: T3, PSMD7 (UniProt P51665)
# T3 sequence (whole entry): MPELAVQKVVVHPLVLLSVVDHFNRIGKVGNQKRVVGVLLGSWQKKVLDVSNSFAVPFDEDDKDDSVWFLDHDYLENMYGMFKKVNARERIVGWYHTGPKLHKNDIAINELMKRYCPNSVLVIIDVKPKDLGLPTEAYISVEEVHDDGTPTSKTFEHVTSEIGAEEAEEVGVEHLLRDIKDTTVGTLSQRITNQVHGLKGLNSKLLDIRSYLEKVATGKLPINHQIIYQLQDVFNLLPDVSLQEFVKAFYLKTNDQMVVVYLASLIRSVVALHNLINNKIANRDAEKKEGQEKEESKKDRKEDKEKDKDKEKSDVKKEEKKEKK
# Procedure, shortened: as §1
# UCHL1 = UCHL1 (UniProt P09936)
# Procedure, shortened: as §1
# UCHL3 = target: T4, UCHL3 (UniProt P15374)
# T4 sequence (whole entry): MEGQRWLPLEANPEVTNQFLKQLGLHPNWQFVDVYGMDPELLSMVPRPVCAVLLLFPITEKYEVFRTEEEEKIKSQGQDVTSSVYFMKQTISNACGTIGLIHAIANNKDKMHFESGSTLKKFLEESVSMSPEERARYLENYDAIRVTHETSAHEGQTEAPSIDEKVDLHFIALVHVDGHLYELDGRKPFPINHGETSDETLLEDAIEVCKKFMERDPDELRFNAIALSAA
# Procedure, shortened: as §1
# UCHL5 = target: T5, UCHL5 (UniProt Q9Y5K5)
# T5 sequence (whole entry): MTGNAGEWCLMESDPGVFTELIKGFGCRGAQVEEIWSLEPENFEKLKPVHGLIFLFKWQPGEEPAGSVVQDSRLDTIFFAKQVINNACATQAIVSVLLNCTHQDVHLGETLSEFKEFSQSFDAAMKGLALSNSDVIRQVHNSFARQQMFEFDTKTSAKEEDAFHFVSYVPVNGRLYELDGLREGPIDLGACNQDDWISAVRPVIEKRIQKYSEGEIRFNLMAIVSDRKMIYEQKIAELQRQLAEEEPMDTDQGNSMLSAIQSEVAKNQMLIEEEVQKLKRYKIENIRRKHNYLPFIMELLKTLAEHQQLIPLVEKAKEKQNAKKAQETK
# Procedure, shortened: as §1
# USP10 = USP10 (UniProt Q14694)
# Procedure, shortened: as §1
# USP15 = target: T6, USP15 (UniProt Q9Y4E8)
# T6 sequence (whole entry): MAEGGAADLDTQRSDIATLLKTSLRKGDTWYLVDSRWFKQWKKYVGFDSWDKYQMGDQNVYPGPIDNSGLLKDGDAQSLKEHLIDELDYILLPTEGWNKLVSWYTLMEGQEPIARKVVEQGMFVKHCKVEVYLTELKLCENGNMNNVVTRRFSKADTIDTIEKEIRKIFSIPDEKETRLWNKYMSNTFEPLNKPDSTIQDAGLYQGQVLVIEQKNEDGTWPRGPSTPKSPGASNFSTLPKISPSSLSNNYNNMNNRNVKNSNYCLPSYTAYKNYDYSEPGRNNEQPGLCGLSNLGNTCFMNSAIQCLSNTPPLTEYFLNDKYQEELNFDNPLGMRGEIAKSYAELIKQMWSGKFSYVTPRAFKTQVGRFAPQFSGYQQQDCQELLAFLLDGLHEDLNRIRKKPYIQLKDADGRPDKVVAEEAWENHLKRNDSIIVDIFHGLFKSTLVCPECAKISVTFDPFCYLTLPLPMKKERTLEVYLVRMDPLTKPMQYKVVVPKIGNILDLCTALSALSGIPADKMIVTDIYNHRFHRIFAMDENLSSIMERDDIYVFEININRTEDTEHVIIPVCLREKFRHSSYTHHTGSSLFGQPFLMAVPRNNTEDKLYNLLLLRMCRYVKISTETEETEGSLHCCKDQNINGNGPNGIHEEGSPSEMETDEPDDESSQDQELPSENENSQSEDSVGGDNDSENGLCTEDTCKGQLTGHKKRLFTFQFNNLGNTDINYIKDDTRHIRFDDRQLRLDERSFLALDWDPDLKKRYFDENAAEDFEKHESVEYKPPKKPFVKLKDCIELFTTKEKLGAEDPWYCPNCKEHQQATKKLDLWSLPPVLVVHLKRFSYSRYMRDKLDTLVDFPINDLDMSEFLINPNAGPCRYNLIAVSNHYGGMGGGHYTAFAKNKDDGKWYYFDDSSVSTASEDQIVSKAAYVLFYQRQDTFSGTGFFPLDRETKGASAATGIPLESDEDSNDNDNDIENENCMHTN
# Procedure, shortened: as §1
# USP16 = USP16 (UniProt Q9Y5T5)
# Procedure, shortened: as §1
# Sequence of USP10 (Q14694 whole entry): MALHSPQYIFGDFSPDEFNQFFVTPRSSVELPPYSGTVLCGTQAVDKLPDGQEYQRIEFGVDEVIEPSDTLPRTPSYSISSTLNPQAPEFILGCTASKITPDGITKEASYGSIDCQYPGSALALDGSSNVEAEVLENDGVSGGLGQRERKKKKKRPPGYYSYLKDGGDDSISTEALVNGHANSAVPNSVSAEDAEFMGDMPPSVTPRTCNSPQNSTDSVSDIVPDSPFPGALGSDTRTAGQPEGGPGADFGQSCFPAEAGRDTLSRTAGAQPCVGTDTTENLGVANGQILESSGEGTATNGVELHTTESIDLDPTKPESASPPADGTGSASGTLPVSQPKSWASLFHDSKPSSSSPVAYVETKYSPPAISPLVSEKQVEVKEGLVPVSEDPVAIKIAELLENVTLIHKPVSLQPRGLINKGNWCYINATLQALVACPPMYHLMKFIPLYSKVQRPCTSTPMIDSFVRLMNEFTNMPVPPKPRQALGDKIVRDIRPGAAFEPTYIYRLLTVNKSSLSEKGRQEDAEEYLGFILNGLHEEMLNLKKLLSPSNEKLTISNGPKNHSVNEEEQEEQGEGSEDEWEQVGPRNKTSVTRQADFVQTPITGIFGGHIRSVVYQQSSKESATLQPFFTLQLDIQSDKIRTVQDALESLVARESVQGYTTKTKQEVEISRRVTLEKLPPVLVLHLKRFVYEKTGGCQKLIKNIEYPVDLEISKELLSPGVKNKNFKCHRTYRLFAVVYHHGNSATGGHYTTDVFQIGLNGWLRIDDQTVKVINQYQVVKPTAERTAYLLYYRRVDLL
# Sequence of UCHL1 (P09936 whole entry, looked up): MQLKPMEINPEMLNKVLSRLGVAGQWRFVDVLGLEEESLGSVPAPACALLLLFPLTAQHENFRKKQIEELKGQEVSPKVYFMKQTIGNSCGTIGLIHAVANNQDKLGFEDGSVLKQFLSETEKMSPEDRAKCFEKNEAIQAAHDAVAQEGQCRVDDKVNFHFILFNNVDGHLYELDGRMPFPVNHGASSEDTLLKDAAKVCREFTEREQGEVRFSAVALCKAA
# Sequence of USP16 (Q9Y5T5 whole entry, looked up): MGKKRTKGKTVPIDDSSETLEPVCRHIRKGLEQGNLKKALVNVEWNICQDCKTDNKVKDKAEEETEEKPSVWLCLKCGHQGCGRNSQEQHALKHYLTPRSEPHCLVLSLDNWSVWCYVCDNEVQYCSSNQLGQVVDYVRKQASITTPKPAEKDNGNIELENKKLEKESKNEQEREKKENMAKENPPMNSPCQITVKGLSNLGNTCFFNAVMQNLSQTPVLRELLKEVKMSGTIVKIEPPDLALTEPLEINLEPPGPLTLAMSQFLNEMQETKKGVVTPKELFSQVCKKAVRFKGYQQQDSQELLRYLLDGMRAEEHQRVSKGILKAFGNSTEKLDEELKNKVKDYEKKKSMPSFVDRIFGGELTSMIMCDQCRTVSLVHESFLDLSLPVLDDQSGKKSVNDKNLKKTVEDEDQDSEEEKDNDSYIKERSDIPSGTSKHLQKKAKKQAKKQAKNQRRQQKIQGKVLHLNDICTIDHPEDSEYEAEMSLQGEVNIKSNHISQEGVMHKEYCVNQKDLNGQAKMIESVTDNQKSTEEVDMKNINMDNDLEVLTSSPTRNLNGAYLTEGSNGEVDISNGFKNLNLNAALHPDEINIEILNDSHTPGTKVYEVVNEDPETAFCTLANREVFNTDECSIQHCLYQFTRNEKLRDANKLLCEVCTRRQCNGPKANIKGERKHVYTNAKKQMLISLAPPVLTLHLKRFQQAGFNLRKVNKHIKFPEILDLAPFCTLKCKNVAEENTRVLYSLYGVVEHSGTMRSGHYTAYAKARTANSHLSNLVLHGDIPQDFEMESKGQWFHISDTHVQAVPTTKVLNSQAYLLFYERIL
smiles,measurement,setting,value
O=C(CCl)N1CCc2ccccc2C(O)C1 (stereo not given),log2 ratio of Biotin-Ahx-Ub-VS probe labelling,OTUD6B,-0.357
same,log2 ratio of Biotin-Ahx-Ub-VS probe labelling,OTUD7B,-1.21 (active)
same,log2 ratio of Biotin-Ahx-Ub-VS probe labelling,PRPF8,0.137
same,log2 ratio of Biotin-Ahx-Ub-VS probe labelling,PSMD7,-0.212
same,log2 ratio of Biotin-Ahx-Ub-VS probe labelling,UCHL1,-1.58 (active)
same,log2 ratio of Biotin-Ahx-Ub-VS probe labelling,UCHL3,-0.197
same,log2 ratio of Biotin-Ahx-Ub-VS probe labelling,UCHL5,-0.317
same,log2 ratio of Biotin-Ahx-Ub-VS probe labelling,USP10,-0.14
same,log2 ratio of Biotin-Ahx-Ub-VS probe labelling,USP15,-0.392
same,log2 ratio of Biotin-Ahx-Ub-VS probe labelling,USP16,0.132
